PubChem BioAssay (NCI)
Several values for one entry are separate records, joined by “and”; a condition that tells them apart may be missing. Identical values can stand only once. This is part of a sample that, as a whole, favours compounds with a hit. Of some 83,000 tested, about 20% had one in any assay.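 Plates (96-well) were seeded with cells, treated with compound at one concentration, and incubated for 48 hours before percent growth was determined.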 Activity calls are given as the source filed them. Rule for the calls: active = growth percent below 10; inactive = the rest.

Key:
Assay in all cases: NCI-60 one-dose screen, 48 h (100 = growth as untreated, 0 = no growth, -100 = all killed)
DU-145 prostate = system: DU-145 prostate
K-562 leukemia = system: K-562 leukemia
MALME-3M melanoma = system: MALME-3M melanoma
MDA-MB-231 breast = system: MDA-MB-231 breast
RXF 393 renal = system: RXF 393 renal
SF-268 CNS = system: SF-268 CNS
SF-295 CNS = system: SF-295 CNS
SF-539 CNS = system: SF-539 CNS
UACC-257 melanoma = system: UACC-257 melanoma
M14 melanoma = details: 10 µM

Compound: CCO/C=C1\SC(=S)N(c2cccc(O)c2)C1=O
- growth (DU-145 prostate; 10 µM unless noted): 109% (inactive)
- growth (K-562 leukemia; 10 µM): 89.9% (inactive)
- growth (MALME-3M melanoma; 10 µM): 88.2% (inactive)
- growth (MDA-MB-231 breast; 10 µM): 102% (inactive)
- growth (RXF 393 renal; 10 µM unless noted): 102% (inactive)
- growth (SF-268 CNS; 10 µM): 103% (inactive)
- growth (SF-295 CNS; 10 µM): 99.5% (inactive)
- growth (SF-539 CNS; 10 µM): 102% (inactive)

Compound: COc1cccc2c1C(=O)c1c(O)c3c(c(O)c1C2=O)C[C@@](O)(C(=O)CO)C[C@@H]3OC1CC(N)C(O)C(C)O1 (stereo not given in full)
- growth (DU-145 prostate; 2.5 µM): -33.2% (active)
- growth (DU-145 prostate; 10 µM): 13.2% (inactive)
- growth (K-562 leukemia; 0.0025 µM): 107% (inactive)
- growth (K-562 leukemia; 1 µM): 32.8% (inactive)
- growth (K-562 leukemia; 2.5 µM): 28.1% (inactive)
- growth (K-562 leukemia; 10 µM): 2.13% (active)
- growth (MALME-3M melanoma; 0.0025 µM): 79.3% (inactive)
- growth (MALME-3M melanoma; 1 µM): -17.2% (active)
- growth (MALME-3M melanoma; 2.5 µM): 30% (inactive)
- growth (MALME-3M melanoma; 10 µM): -80.1% (active)
- growth (MDA-MB-231 breast; 0.0025 µM): 124% (inactive)
- growth (MDA-MB-231 breast; 1 µM): 71% (inactive)
- growth (MDA-MB-231 breast; 2.5 µM): 82.1% (inactive)
- growth (MDA-MB-231 breast; 10 µM): 3.79% (active)
- growth (RXF 393 renal; 0.0025 µM): 107% (inactive)
- growth (RXF 393 renal; 10 µM): -28.5% (active)
- growth (SF-268 CNS; 0.0025 µM): 97% (inactive)
- growth (SF-268 CNS; 1 µM): 41% (inactive)
- growth (SF-268 CNS; 2.5 µM): 16.7% (inactive)
- growth (SF-268 CNS; 10 µM): -4.32% (active)
- growth (SF-295 CNS; 0.0025 µM): 95.8% (inactive)
- growth (SF-295 CNS; 1 µM): 2.06% (active)
- growth (SF-295 CNS; 2.5 µM): -1.94% (active)
- growth (SF-295 CNS; 10 µM): -27.6% (active)
- growth (SF-539 CNS; 0.0025 µM): 97.1% (inactive)
- growth (SF-539 CNS; 1 µM): 36.5% (inactive)
- growth (SF-539 CNS; 2.5 µM): 32.3% (inactive)
- growth (SF-539 CNS; 10 µM): -50.3% (active)
- growth (UACC-257 melanoma; 0.0025 µM): 90% (inactive)
- growth (UACC-257 melanoma; 1 µM): 28.3% (inactive)
- growth (UACC-257 melanoma; 2.5 µM): 42.8% (inactive)
- growth (UACC-257 melanoma; 10 µM): 3.46% (active)

Compound: COC(=O)C1=COC(C)C2C[n+]3ccc4c([nH]c5ccccc54)c3CC12 (stereo not given)
- growth (DU-145 prostate; 10 µM unless noted): 112% (inactive) and 108% (inactive)
- growth (K-562 leukemia; 10 µM): 93.7% (inactive) and 85.2% (inactive)
- growth (MALME-3M melanoma; 10 µM): 105% (inactive) and 93.8% (inactive)
- growth (MDA-MB-231 breast; 10 µM): 101% (inactive) and 73.2% (inactive)
- growth (RXF 393 renal; 10 µM unless noted): 112% (inactive)
- growth (SF-268 CNS; 10 µM): 99.1% (inactive) and 96.2% (inactive)
- growth (SF-295 CNS; 10 µM): 102% (inactive) and 90.8% (inactive)
- growth (SF-539 CNS; 10 µM): 105% (inactive)
- growth (UACC-257 melanoma; 10 µM): 106% (inactive) and 95.1% (inactive)

Compound: Nc1c2ccccc2nc2ccccc12
- growth (DU-145 prostate; 10 µM unless noted): 16.3% (inactive) and 40.9% (inactive)
- growth (K-562 leukemia; 10 µM): 1.31% (active) and 11.9% (inactive) and 27% (inactive)
- growth (MALME-3M melanoma; 10 µM): 5.23% (active) and 42% (inactive) and 34% (inactive)
- growth (MDA-MB-231 breast; 10 µM): 25.2% (inactive) and 40.1% (inactive) and 35.4% (inactive)
- growth (RXF 393 renal; 10 µM unless noted): 8.02% (active) and -6.66% (active) and 44.2% (inactive)
- growth (SF-268 CNS; 10 µM): 24.2% (inactive) and 47.3% (inactive)
- growth (SF-295 CNS; 10 µM): -24.9% (active) and 25.7% (inactive) and 49.5% (inactive)
- growth (SF-539 CNS; 10 µM): 21.7% (inactive) and 23.4% (inactive) and 29.2% (inactive)
- growth (UACC-257 melanoma; 10 µM): -31.3% (active) and 25.4% (inactive) and 53.5% (inactive)

Compound: CCCCCCCCCCCCSC(=NC)NC
- growth (DU-145 prostate; 10 µM unless noted): 41.3% (inactive) and 75.6% (inactive)
- growth (K-562 leukemia; 10 µM): 3.08% (active) and 2.7% (active)
- growth (MALME-3M melanoma; 10 µM): 40% (inactive) and 72.8% (inactive)
- growth (MDA-MB-231 breast; 10 µM): -28.3% (active) and 40.4% (inactive)
- growth (RXF 393 renal; 10 µM unless noted): 40.9% (inactive) and 70.6% (inactive)
- growth (SF-268 CNS; 10 µM): 40.9% (inactive) and 74.9% (inactive)
- growth (SF-295 CNS; 10 µM): 4.6% (active) and 65% (inactive)
- growth (SF-539 CNS; 10 µM): 29.3% (inactive) and 55.4% (inactive)
- growth (UACC-257 melanoma; 10 µM): 66.4% (inactive) and 98.2% (inactive)

Compound: O=C1C=CC(=CC=C2C=CN(CCCCCCCCCCCO)C=C2)C=C1
- growth (DU-145 prostate; 10 µM unless noted): 44.3% (inactive)
- growth (K-562 leukemia; 10 µM): 24.7% (inactive)
- growth (MALME-3M melanoma; 10 µM): 41.6% (inactive)
- growth (RXF 393 renal; 10 µM unless noted): 69.2% (inactive)
- growth (SF-295 CNS; 10 µM): 45.3% (inactive)
- growth (SF-539 CNS; 10 µM): 41.4% (inactive)
- growth (UACC-257 melanoma; 10 µM): 4% (active)

Compound: OCC1OC(n2cnc3c(=S)nc[nH]c32)C(O)C1O (stereo not given)
- growth (DU-145 prostate; 10 µM unless noted): 98.4% (inactive) and 51.9% (inactive)
- growth (K-562 leukemia; 10 µM): 124% (inactive) and 41.6% (inactive)
- growth (MALME-3M melanoma; 10 µM): 87.3% (inactive) and 53.3% (inactive)
- growth (MDA-MB-231 breast; 10 µM): 99.2% (inactive) and 61.9% (inactive)
- growth (RXF 393 renal; 10 µM unless noted): 98.2% (inactive) and 70.2% (inactive)
- growth (SF-268 CNS; 10 µM): 109% (inactive) and 53.9% (inactive)
- growth (SF-295 CNS; 10 µM): 101% (inactive) and 41.7% (inactive)
- growth (SF-539 CNS; 10 µM): 103% (inactive) and 31.8% (inactive)
- growth (UACC-257 melanoma; 10 µM): 105% (inactive) and 52.7% (inactive)
- growth (M14 melanoma): 126% (inactive) and 32.4% (inactive)

Compound: Clc1ccc(/C=C/c2ccccn2)c(Cl)c1
- growth (DU-145 prostate; 10 µM unless noted): 116% (inactive)
- growth (K-562 leukemia; 10 µM): 93.6% (inactive)
- growth (MALME-3M melanoma; 10 µM): 102% (inactive)
- growth (MDA-MB-231 breast; 10 µM): 85.5% (inactive)
- growth (RXF 393 renal; 10 µM unless noted): 108% (inactive)
- growth (SF-268 CNS; 10 µM): 99% (inactive)
- growth (SF-295 CNS; 10 µM): 94.5% (inactive)
- growth (SF-539 CNS; 10 µM): 89.3% (inactive)
- growth (UACC-257 melanoma; 10 µM): 99.7% (inactive)
- growth (M14 melanoma): 106% (inactive)

Compound: OC(CN1CCCC2CCCCC21)c1cc2ccccc2c2ccccc12 (stereo not given)
- growth (DU-145 prostate; 10 µM unless noted): 40.3% (inactive)
- growth (K-562 leukemia; 10 µM): -14.4% (active)
- growth (MALME-3M melanoma; 10 µM): 17.7% (inactive)
- growth (MDA-MB-231 breast; 10 µM): -11.2% (active)
- growth (SF-268 CNS; 10 µM): 45.7% (inactive)
- growth (SF-295 CNS; 10 µM): -3.44% (active)
- growth (SF-539 CNS; 10 µM): 27.8% (inactive)
- growth (UACC-257 melanoma; 10 µM): 22.7% (inactive)

Compound: Oc1ccc(N=Nc2ccccn2)c(O)c1
- growth (DU-145 prostate; 10 µM unless noted): 24.5% (inactive)
- growth (MALME-3M melanoma; 10 µM): 36.1% (inactive)
- growth (MDA-MB-231 breast; 10 µM): 35.7% (inactive)
- growth (RXF 393 renal; 10 µM unless noted): 43.4% (inactive)
- growth (SF-268 CNS; 10 µM): 20.6% (inactive)
- growth (SF-295 CNS; 10 µM): 20% (inactive)
- growth (SF-539 CNS; 10 µM): 13.1% (inactive)
- growth (UACC-257 melanoma; 10 µM): 3.09% (active)
